Measurements reported in ChEMBL document CHEMBL3988442, “University of Dundee, Small-Polar-MMV Screening Library” (2021).
Out of some 53,000 compounds screened, about 900 (1.7%) showed an effect of 50% or more. The full list was thinned out, with strong results kept by preference.

Test system: Mycobacterium tuberculosis
Experiment: Cornell - Phenotypic assay to identify agents that inhibit growth of Mycobacterium tuberculosis
Assay type: functional
Design: scale not given: direction of the effect not stated beside the values
Details: 10 mM as filed; unlikely as a test dose

Row | SMILES | Percent Effect
1 | CCc1noc(CN2CCN(CC(O)c3ccccc3)CC2)n1 (centres undefined) | -1.918%
2 | Cc1cc(N2CCC(Cc3ccncc3)C2)ncn1 (centres undefined) | -20.77%
3 | COc1cc(C(=O)N2CC(Oc3ccccc3Cl)C2)ccn1 | 25.67%
4 | Br.COc1ccc(OCCc2cc(C3CCN(CC(C)C)C3)n[nH]2)cc1 (centres undefined) | 44.88%
5 | CC(C(N)=O)n1nc(-c2cccs2)cc(N)c1=O (centres undefined) | -30.4%
6 | OC(CN(Cc1ccccc1)Cc1ccncc1)c1cccs1 (centres undefined) | 4.252%
7 | N#Cc1ncn(CCC(=O)Nc2c(Cl)cccc2Cl)n1 | 58.03%
8 | CC(CS(C)(=O)=O)N(C)C(=O)NCCCc1ccc(Cl)cc1 (centres undefined) | 12.33%
9 | COc1ccc(OC)c(CN(Cc2ccco2)Cc2[nH]cnc2C)c1.O=C(O)CC(O)(CC(=O)O)C(=O)O | 50.25%
10 | Cl.O=C(NCCn1nc(C2CCNC2)c2cccnc21)c1ccccc1 (centres undefined) | -53.35%
11 | CCNS(=O)(=O)c1ccc2c(c1)c(=O)n(CC)c(=O)n2CC | 5.155%
12 | Cc1ccc(CN2CCN(CC(=O)Nc3ccc4nsnc4c3)CC2)o1 | 54.44%
13 | CN(CCn1nc2ccccn2c1=O)CC(=O)NC1CC1 | -0.7088%
14 | Cc1nn(C)c(N(C)C)c1CNCc1ccnn1C | 46.97%
15 | NC(=O)NC(=O)CCN(Cc1ccccc1)CC1CCOCC1 | 53.84%
16 | CNC(=O)Cn1c(-c2ccco2)nn(-c2ccccc2OC)c1=O | -0.5787%
17 | Cc1csc(CN2CC(CO)Oc3ccccc32)n1 (centres undefined) | 26.95%
18 | CC(C)c1cc(N2CCC(N)CC2)n2nccc2n1 | 24.37%
19 | O=C(c1ccncc1)N1CCc2[nH]nc(Nc3ccccc3)c2C1 | -24.78%
20 | Cc1nc(C)n(CC2CCCN2CCCc2nc3ccccc3o2)n1 (centres undefined) | 0.1227%
21 | CNC(=O)c1cn2cc(-c3ccccc3Cl)n(CC3CC3)c(=O)c2n1 | 16.32%
22 | COc1ncccc1CN1Cc2nccn2CC(CN2CCCC2)C1 (centres undefined) | 6.883%
23 | c1ccc(-c2nc3c(c(NCCc4c[nH]cn4)n2)CCNC3)cc1 | 96.35%
24 | CCOC(=O)C1=NOC(Cc2cc(OC)c3c(c2)OCO3)C1 (centres undefined) | 94.96%
25 | COc1cccc(CN2CCCCCC2c2cccs2)c1OC (centres undefined) | 35.04%

Row | SMILES | Percent Effect
26 | Cc1cc(-c2ccc(=O)n(CCNC(=O)C3CCC3)n2)c(C)o1 | -20.09%
27 | CC(=O)N1CCN(C(=O)Nc2ccccc2Cl)[C@H]2CS(=O)(=O)C[C@H]21 | 4.723%
28 | COc1cc2nc(NCc3cc(C)on3)nc(N)c2cc1OC | -7.413%
29 | COCC(C)NC(=O)NCCCc1cc(N)n(-c2ccccc2)n1 (centres undefined) | 4.106%
30 | Cc1cnc(N2C[C@@H]3CN(C4CCOC4)CCC[C@]3(C(=O)O)C2)nc1.O=C(O)C(F)(F)F (some centres undefined) | 13.6%
31 | O=C(CC1CC1)N1CCC2(CC1)CN(Cc1cccnc1)C(=O)CO2.O=C(O)C(F)(F)F | 2.615%
32 | Cc1ncc(S(=O)(=O)Nc2ccnn2C2CCCCC2)[nH]1 | 106.2%
33 | Fc1ccc([C@@H]2COC[C@H]2NCc2cccc(F)c2)cc1.O=C(O)CC(O)(CC(=O)O)C(=O)O | 12.54%
34 | COc1ccc2nnc(C(=O)NCC3CCCC3)nc2c1 | 39.03%
35 | CCc1ccccc1OC1CN(C(=O)c2ccnc(OC)c2)C1 | 66.55%
36 | OC1(CN2CCC(Cc3ncccn3)CC2)CCOCC1 | -20.94%
37 | CCS(=O)(=O)Nc1ccn(Cc2cccc(F)c2)n1 | -38.51%
38 | COc1ccc(Oc2cncc(C3CCCN3C(C)=O)n2)cc1 (centres undefined) | -6.062%
39 | CC1(C(=O)NCCCOc2ccccc2F)CC(=O)N2C=CC=CC2=N1 (centres undefined) | 24.68%
40 | CC(C)Nc1nc(N2CCCC2)nc2c1CN(S(C)(=O)=O)CC2 | 12.79%
41 | CC(C)c1nc(CNc2ccc(N3CCC(CO)CC3)cn2)cs1 | 20.33%
42 | CCCn1cc(Cl)c(C(=O)N2C[C@H]3C[C@H](OC)C[C@H]3C2)n1 | 4.304%
43 | Cc1nc(N)ncc1C(=O)N1CCCC1(C)C(=O)N(C)C (centres undefined) | 14.34%
44 | CNC(=O)C1Cn2ccnc2C2(CCN(C(=O)NC3CCCC3)CC2)O1 (centres undefined) | 14.23%
45 | Cc1cc(C)cc(OCCN2CCn3c(C)nnc3C2)c1 | 12.04%
46 | Cc1noc([C@]23COC[C@H]2CN(C(=O)COC2CCCC2)C3)n1 | 1.713%
47 | Cc1cc(C)n(CC(=O)N2CCCCC2CCN(C)C)c(=O)n1 (centres undefined) | 19.58%
48 | COCCNC(=O)c1cc2c(c3ccccc3n2C)n1C(=O)N(C)C | 18.89%
49 | CNc1nc2c(s1)C(c1ccc(Cl)cc1Cl)CC(=O)N2 (centres undefined) | 15.33%
50 | CCn1nc(C)c(CNC(=O)c2cn(CC3CCCO3)nn2)c1C (centres undefined) | -30.41%

Row | SMILES | Percent Effect
51 | Cc1ccc(C(=O)N2CC(Oc3ccccc3C)C2)s1 | 67.58%
52 | O=S(=O)(c1ccc(F)c(F)c1)N1CCCC(c2nccs2)C1 (centres undefined) | -0.9721%
53 | CCN(CC)CCNS(=O)(=O)c1cccc(CSC)c1 | 5.575%
54 | COc1cccc(NC(=O)CN2CCN(S(C)(=O)=O)CC2)c1 | 13.93%
55 | O=C(Cc1ccccc1O)Nc1ccc(N2CCCC2)nc1 | -5.098%
56 | NC(=O)CCSc1n[nH]c(-c2ccc3c(c2)CCC3)n1 | 8.887%
57 | CCn1cc2c(n1)C(COC)CN(C(=O)c1ccccn1)C2 (centres undefined) | 22.8%
58 | CCNC(=O)NCc1ccc(-n2ccc(C(F)(F)F)n2)cc1 | 21.88%
59 | CC(=O)N1CCOC(c2ccnc(N(C)C)n2)C1 (centres undefined) | 23.94%
60 | CC(C)Sc1ccc(C(C)Nc2nc3c(cnn3C)c(=O)[nH]2)cc1 (centres undefined) | 64.6%
61 | O=C(O)C(F)(F)F.O=C(O)C(F)(F)F.c1cnc(N2CCO[C@H]3CN(Cc4ccsc4)C[C@H]32)nc1 | 5.511%
62 | COc1cccc2cc(CNCc3ccnc(N4CCCCC4)c3)oc12 | 60.34%
63 | CCc1nc(CN(C)C(=O)CSC)no1 | 7.399%
64 | O=C(O)c1cccn1-c1ccc2c(c1)OCCO2 | 28.73%
65 | COc1cccc(CNC(=O)c2ccccc2-n2cnc(CN)c2)c1 | -31.51%
66 | Cc1cccc(S(=O)(=O)N2C[C@@H]3C[C@@H](c4nnc(C)[nH]4)O[C@@H]3C2)c1 | -10.6%
67 | CC(C)c1nn(C)c(N(C)C)c1CNC1CCN(CC2CC2)CC1 | 58.14%
68 | Fc1cnc(N2CCOC3(CCN(Cc4cccs4)CC3)C2)nc1.O=C(O)C(F)(F)F.O=C(O)C(F)(F)F | 5.693%
69 | COc1ccccc1-c1nnc2n1NC(N)=C(C#N)S2 | 6.444%
70 | c1cc(N2CCOCC(Cc3ccc4[nH]ccc4c3)C2)ncn1 (centres undefined) | 9.694%
71 | COc1cccc(CN2CCCCCC2c2cccc(C)c2)c1O (centres undefined) | 84.28%
72 | COc1ccc(NC(=O)Cn2c(=O)nc(N)c3cc(C)sc32)cc1 | 0.3474%
73 | COCCn1ccc(=O)c(OCC(=O)Nc2cccc(OC)c2)c1C | -5.179%
74 | Cc1cc(CNCc2c(C)n(CC(C)C)c3ccccc23)[nH]n1 | 57.75%
75 | O=C(NCCCN1CCCC1=O)c1ccc(-n2ccc3ccccc32)s1 | 19.74%

Row | SMILES | Percent Effect
76 | COc1ccccc1NCc1cscn1.Cl | 16.2%
77 | C=Cn1ncc(CN2CCc3nc(-c4ccncc4)nc(O)c3C2)c1C | 24.59%
78 | O=C(NC[C@]1(O)CCN(Cc2ccccc2F)C[C@H]1O)c1c[nH]cn1 | -15.39%
79 | O=C(O)C1CCCN1c1nc(-c2ccc(Cl)c(Cl)c2)cc(C(F)(F)F)n1 (centres undefined) | 67.65%
80 | COCCN(Cc1ccco1)Cc1nc(-c2ccsc2)no1 | -23.17%
81 | O=C(CCn1ccc(=O)[nH]c1=O)N1CCC(Oc2ncccc2Cl)CC1 | 20.85%
82 | O=C1CC(c2ccccc2Br)c2sc(N3CCOCC3)nc2N1 (centres undefined) | 44.02%
83 | Cc1ccc(NC(=O)N2CCN(Cc3ccccn3)CC2)cc1Cl | -19.48%
84 | O=C(Cn1ccnc1)N1CCCC(OCc2cccnc2)C1 (centres undefined) | -41.24%
85 | CC(=O)Cn1nc(-c2ccccc2F)ccc1=O | 6.771%
86 | COC(=O)[C@@H](NC(=O)c1snnc1-c1ccc(OC)cc1)C(C)C | 58.81%
87 | COCCNC(=O)Nc1ccc(C(=O)N2CCSCC2)cc1C | -6.31%
88 | Cc1noc(C)c1CN(C)Cc1csc(-c2ccc(C(C)C)cc2)n1 | 63.13%
89 | Cc1ccccc1CC1(CO)CCCN(c2ncnc3sccc23)C1 (centres undefined) | 79.2%
90 | CCc1ccc(-c2cc(C(F)(F)F)nc(N3CCC(N)CC3)n2)cc1 | 105.7%
91 | O=C1NC2(CCN(CCc3ccccc3)CC2)CC1c1ccccc1 (centres undefined) | 19.15%
92 | CCc1cc(N(C)Cc2ccno2)n2nc(C)c(C)c2n1 | 28.15%
93 | COCCN(C)Cc1cn(C)nc1-c1ccc2c(c1)OCCO2 | -52.38%
94 | N#Cc1cccc(NC2CC(=O)N(C3Cc4ccccc4C3)C2)n1 (centres undefined) | 53.28%
95 | CC(C)c1ccc(NS(=O)(=O)CC2=NC(=O)n3cccc3C2=O)cc1 | 59.8%
96 | Cc1cnc(C)c(N2CCCC(CO)(Cc3ccccc3C)C2)n1 (centres undefined) | 5.498%
97 | COCC(=O)NCc1cc(=O)n2c(n1)CN(Cc1ccccc1)CCC2.O=C(O)C(F)(F)F | 6.068%
98 | Nc1cc(N2CCCC(COc3ccc(F)cc3)C2)nc(N)n1 (centres undefined) | -4.088%
99 | Cc1cccc(OCc2ccc(C(=O)N3N=CCC3(O)C(F)(F)F)o2)c1 (centres undefined) | 29.06%
